High-throughput results deposited in PubChem by several laboratories.
BoNT-A LC inh2: BoNT/A light chain protease inhibitors, primary screen, biochemical, flow cytometry, MLPCN library; multiplex microsphere protease substrate cleavage; inhibition, % at 10 µM; 360,000 tested, 0.17% active
Anthrax LF prot: Bacillus anthracis LF protease inhibitors, primary screen, biochemical, multiplex microsphere, MLPCN library; Lethal factor (Bacillus anthracis), P15917; multiplex microsphere protease cleavage assay; inhibition, % at 10 µM; 360,000 tested, 0.12% active; AID 588501, 2011
Target sequence (P15917 whole entry, looked up): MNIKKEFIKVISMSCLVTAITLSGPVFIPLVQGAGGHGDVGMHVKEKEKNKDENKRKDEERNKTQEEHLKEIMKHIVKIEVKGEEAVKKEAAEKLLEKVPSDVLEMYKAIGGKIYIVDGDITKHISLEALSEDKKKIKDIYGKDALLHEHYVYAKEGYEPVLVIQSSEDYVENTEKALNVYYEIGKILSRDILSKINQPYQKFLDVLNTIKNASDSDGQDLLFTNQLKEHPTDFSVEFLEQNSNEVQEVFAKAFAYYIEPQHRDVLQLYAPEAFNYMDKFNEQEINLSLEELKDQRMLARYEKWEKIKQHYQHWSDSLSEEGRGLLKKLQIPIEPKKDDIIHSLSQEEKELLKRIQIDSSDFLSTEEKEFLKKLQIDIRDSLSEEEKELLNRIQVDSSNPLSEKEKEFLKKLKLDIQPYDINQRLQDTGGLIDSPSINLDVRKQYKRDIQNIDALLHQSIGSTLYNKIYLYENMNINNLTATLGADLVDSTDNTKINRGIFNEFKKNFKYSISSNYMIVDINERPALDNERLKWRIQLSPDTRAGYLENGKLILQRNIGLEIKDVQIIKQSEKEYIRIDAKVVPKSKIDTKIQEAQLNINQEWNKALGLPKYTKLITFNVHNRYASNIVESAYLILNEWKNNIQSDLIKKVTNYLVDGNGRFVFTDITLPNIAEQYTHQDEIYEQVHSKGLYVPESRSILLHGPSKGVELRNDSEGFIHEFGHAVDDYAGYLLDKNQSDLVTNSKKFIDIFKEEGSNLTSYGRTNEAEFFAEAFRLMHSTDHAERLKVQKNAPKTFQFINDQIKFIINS
CCHFV vOTU inh: CCHFV vOTU protease inhibitors, primary screen, biochemical, Pep-AMC substrate, fluorescence; Crimean-Congo hemorrhagic fever virus L polyprotein viral ovarian tumor (vOTU) protease …; 370,000 tested, 0.55% active; inhibition, % at 11.5 µM; in the data active = inhibition above about 30%
SARS 3CLpro inh: SARS-CoV 3CLpro protease inhibitors, primary screen, biochemical, quenched FRET; inhibition, % at 6 µM; 290,000 tested, 0.14% active; Replicase polyprotein 1ab (Severe acute respiratory syndrome coronavirus), P0C6X7; AID 1706, 2009; recombinant SARS-CoV 3CLpro, quenched FRET peptide cleavage; in the data active = inhibition above about 12%
BoNT F protease: BoNT/F light chain protease inhibitors, primary screen, biochemical, flow cytometry, MLPCN library; Botulinum neurotoxin type F light chain protease (Clostridium botulinum); Multiplex microsphere protease cleavage assay; inhibition, % at 10 µM; 360,000 tested, 0.22% active; in the data active = inhibition above about 35%, passing the limit was not always enough; inconclusive = no clear call, values can overlap the other calls
Autofluor counter: flagged as autofluorescent in microsphere protease counterscreen; compound autofluorescence counterscreen, microsphere flow cytometry; hits give high values; fluorescence intensity (test concentration not listed); 360,000 tested, 3.1% active; AID 624483; in the data active = fluorescence intensity above about 16000; inconclusive = no clear call, values can overlap the other calls
Of the large screens only hits and unclear results are named; the others gave an inactive call. A selection: hits, their analogues and other compounds. The true share with any hit is near 3.9%. Rule as the data show it, unless noted: active = inhibition above about 30%; inconclusive = no clear call, values can overlap the other calls; inactive = below that.

C=CCn1c(SCCOc2ccc(OC)cc2)nnc1C(CO)NC(=O)c1ccc(OC)cc1 (centres undefined)	Autofluor counter 16235
Cn1ccnc1SCC(=O)Nc1cccc(O)c1	Autofluor counter 17009
CCOC(=O)c1sc(NC(=O)CSc2nnc(-c3ccc(OC)cc3)n2CCOC)nc1C	Autofluor counter 22333
CCOc1ccc(C(=O)NC2CCCCCCC2)cc1	none (no result: SARS 3CLpro inh)
Cc1c(C(=O)N(CC(C)C)c2c(N)n(Cc3ccccc3)c(=O)[nH]c2=O)sc2nc3n(c(=O)c12)CCC3	Anthrax LF prot 32, Autofluor counter inconclusive (no result: SARS 3CLpro inh)
C=CCNc1ccc2c(c1)OC[C@H](CC(C)C)NS2(=O)=O	none (no result: BoNT-A LC inh2, Anthrax LF prot, SARS 3CLpro inh, BoNT F protease, Autofluor counter)
Oc1c(Cl)cc(Cl)cc1/C=N/Nc1ncc(Br)cn1	none
CN(CC(=O)Nc1ccc(C#N)cc1)Cc1ccc(Cl)cc1Cl	Autofluor counter 22298
Cc1cccc(NC(=O)C2CC(=O)OC23CCCCC3)c1 (centres undefined)	none
Nc1c(C(=O)NCc2ccc(F)cc2)c2nc3ccccc3nc2n1CCCN1CCOCC1	Autofluor counter 23744
O=C1C(O)CCN1C1CCCCC1 (centres undefined)	none (no result: SARS 3CLpro inh)
Cc1ccccc1N1CCN(S(=O)(=O)c2ccc3c(c2)oc(=O)n3C)CC1	none (no result: BoNT-A LC inh2, Anthrax LF prot, SARS 3CLpro inh, BoNT F protease, Autofluor counter)
O=C(CCC(=O)OCC(F)(F)C(F)F)Nc1ccc(F)cc1F	none
O=C(c1cccc2c1-c1ccccc1/C2=N/O)N1CCCCC1	BoNT-A LC inh2 inconclusive, Autofluor counter 20508
CN1CCN(C(=O)c2cccc(COc3cc(Cl)ccc3Cl)c2)CC1	Autofluor counter 22814
O=C(NNC(=O)c1ccccc1Br)c1ccc(SCC2CCCO2)c([N+](=O)[O-])c1 (centres undefined)	Autofluor counter 21390
COc1ccccc1/C=C(/NC(=O)c1ccc(Cl)cc1Cl)C(=O)O	none
CC(=O)Nc1ccc(S(=O)(=O)NCc2ccc3[nH]c(C)cc3c2)cc1	BoNT-A LC inh2 53
COc1ccc([C@@H]2Sc3cc(OC)ccc3N(CCN(C(C)C)C(C)C)C(=O)[C@H]2OC(C)=O)cc1	Autofluor counter 20962
O=C(CSc1nc2cc3ccccc3cc2[nH]1)Nc1ccc(F)cc1	BoNT-A LC inh2 inconclusive, Autofluor counter 23788
O=C1CC(c2ccccc2)CC(O)=C1C=NC1CCCCC1 (centres undefined)	Autofluor counter 23531
CSCC[C@H](NS(=O)(=O)c1ccc(C)cc1)C(=O)N1CCC(C(=O)N[C@@H](Cc2ccc(O)cc2)C(=O)O)CC1	none
Cc1ccc(S(=O)(=O)N2CCN(C(=O)N3CCOCC3)C2c2ccc(N(C)C)cc2)cc1 (centres undefined)	BoNT-A LC inh2 inconclusive, Autofluor counter 21067
CCCCCOC(=O)c1ccccc1C(=O)O	none
CN(Cc1ccccc1)S(=O)(=O)c1cccc(C(=O)OCc2ccc(Oc3ccccc3)cc2)c1	none (no result: BoNT-A LC inh2, Anthrax LF prot, SARS 3CLpro inh, BoNT F protease, Autofluor counter)
O=C(c1ccccc1F)N1CCN(c2cccc(C(F)(F)F)c2)CC1	none
CC1CC(=O)c2cnc(Nc3cccc(C(F)(F)F)c3)nc2C1 (centres undefined)	none
Cc1ccc(-c2nc(CSCC(=O)N3CCCC3)c(C)o2)cc1	Autofluor counter 23517
CCN(CC)S(=O)(=O)c1cc(NC(=O)C(=O)c2c(-c3ccccc3)cc3ccccn23)ccc1C	Autofluor counter 25900
CCOC(=O)N1CCN(C(=O)C2CCC(=O)N2C(C)C)CC1 (centres undefined)	Autofluor counter 22385
COc1ccc(CNCCSc2nnnn2C)cc1OC	Autofluor counter 19838
Clc1ccc(OCCSCc2nc3ccccc3[nH]2)cc1	none
CCOc1ccc(N2C(=O)CSC23CCCCC3)cc1	none
O=C(Nc1cccc(O)c1)c1cnn2cccnc12	Autofluor counter 19751
CCCCOC(=O)c1cccc(NC(=O)CCC(=O)O)c1	BoNT-A LC inh2 inconclusive, Autofluor counter 20646
COc1ccc(CCNC(=O)C2CCN(S(=O)(=O)c3cccs3)CC2)cc1OC	none
O=S(=O)(NCc1ccc2c(c1)OCO2)c1ccc2oc3ccccc3c2c1	Autofluor counter 16406
O=C(Nc1ccc(S(=O)(=O)Nc2nccc(C3Cc4ccccc4C(=O)O3)n2)cc1)c1ccccc1 (centres undefined)	Autofluor counter 23166
COc1ccc(CC(=O)Nc2ccc(S(=O)(=O)N(C)C)cc2)cc1OC	none
C=CCSc1nc(O)c(CC)c(=O)n1C(C)CC (centres undefined)	BoNT-A LC inh2 inconclusive, Autofluor counter 24804
Cc1cccc(C)c1-n1nnnc1SCSc1nnnn1-c1c(C)cccc1C	BoNT-A LC inh2 inconclusive, Autofluor counter 21580
CCN(CC)S(=O)(=O)c1ccc(NC(=O)c2ccccc2N(C)S(C)(=O)=O)cc1	BoNT-A LC inh2 inconclusive, Autofluor counter 21922
COc1cc2c(cc1OC)C(c1cccs1)N(C(=S)NC(C)C)CC2 (centres undefined)	none
Cc1cccc(C)c1NC(=O)C1C2C=CC(C2)C1C(=O)NCc1ccccn1 (centres undefined)	none
Cn1c(CN2CCOCC2)c(C#N)c2ccccc21	Autofluor counter 17523
N#Cc1cccc(S(=O)(=O)NNC(=O)C23CC4CC(CC(C4)C2)C3)c1	none (no result: SARS 3CLpro inh)
Cc1ccn(-c2n[nH]c(C)c2[N+](=O)[O-])n1	none
COc1ccc(Cl)cc1C(=O)O/N=C(\N)c1ccc(Cl)cc1	none
CC1Cc2ccccc2N1C(=O)Cc1cccs1 (centres undefined)	Autofluor counter 17722
COc1ccc(OC)c(NC(=O)C2CC(=O)N(c3ccccc3)C2)c1 (centres undefined)	none
COc1cccc(CNn2cnnc2)c1OCc1ccccc1F	BoNT-A LC inh2 inconclusive, Autofluor counter 20043
CCCCOc1ccc(C(=O)NC2CCCCN(CCC)C2=O)cc1 (centres undefined)	none (no result: BoNT-A LC inh2, Anthrax LF prot, SARS 3CLpro inh, BoNT F protease, Autofluor counter)
Cc1cccc(CC(=O)NCCn2c(C)cc3ccccc32)c1	BoNT-A LC inh2 89
O=C1C(=O)N(c2cccc(Cl)c2)C(c2ccccc2[N+](=O)[O-])/C1=C(\O)c1ccccc1 (centres undefined)	Autofluor counter 21218 (no result: CCHFV vOTU inh)
CSCCC(NC(=O)c1ccccc1)C(=O)NC1CC1 (centres undefined)	BoNT-A LC inh2 inconclusive, Autofluor counter 23748
COc1ccc(NC(=S)NCc2ccccn2)cc1OC	none
COC(=O)Nc1ccc(S(=O)(=O)NCCCCCC(=O)O)cc1	none
Cc1ccc2c(c1)N(Cc1cccc(F)c1)C(=O)C(C)O2 (centres undefined)	none
CCOC(=O)c1c(-c2ccccc2)oc2ccc(O)cc12	none
C[n+]1c(/C=C/c2ccc(O)cc2)ccc2ccccc21	none
COc1ccc(C(=O)/C=C/c2cn(CN3CCN(C)CC3)c3ccccc23)cc1	Autofluor counter 23529 (no result: CCHFV vOTU inh)
O=C(CCC(=O)OCC(F)(F)C(F)F)Nc1ccc(Cl)cc1	BoNT-A LC inh2 inconclusive, Autofluor counter 17876
